Screens from PubChem.
Hits are enriched below; roughly 1.8% of the tested compounds scored in any of these assays.
TLR9-MyD88 block = inhibitors of human TLR9-MyD88 binding. CHO BLA complementation TLR9-MyD88, CCF4 FRET ratio. inhibition, % at 4.98 µM. 0.21% of 340,000 active. Q9NR96+Q99836. AID 504734;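 active = inhibition above the mean over all tested compounds plus 3 SD, cut at about 21% in these data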;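 note: 0% = DMSO only wells and 100% = clavulanate BLA inhibitor control wells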
Mcl1 Noxa PPI = Mcl-1/Noxa interaction inhibition. TR-FRET Mcl-1/Noxa peptide binding, 2 h. inhibition, % at 21.7 µM. Q07820. AID 1022. 1.5% of 220,000 active;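 active = compounds that cut the protein-peptide binding signal by more than 50% relative to plate controls in a single-dose test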;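 note: His-tagged Mcl-1 with rhodamine Noxa BH3 peptide and terbium anti-His antibody; 0% = Mcl-1 plus Noxa peptide wells and 100% = peptide-only wells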
Mcl1 Bid PPI = disrupts binding of human Mcl-1 to Bid peptide; inhibition, % at 21.7 µM; Q07820; 0.97% of 220,000 active; TR-FRET Mcl-1/Bid-Dy647 peptide binding, 1536-well;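 active = compounds that cut the binding signal by more than half at the single screening dose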;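 note: His-tagged Mcl-1 with europium anti-His antibody binding Bid BH3 peptide; 0% = Mcl-1 plus peptide wells and 100% = peptide-only wells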
Mcl-1 Bim block = inhibitors of Bim-Mcl-1 interaction, human. Q07820. Bead-based flow cytometry, Bim peptide-Mcl-1 binding. inhibition, % at 10 µM. 0.1% of 190,000 active. AID 1009; in the data active = inhibition above about 40%;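 note: 0% = no compound tracer wells and 100% = peptide blocker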
NOD2-RIPK2 inh = inhibitors of human NOD2-RIPK2 interaction | O43353 | inhibition, % at 4.98 µM | 0.38% of 360,000 active | AID 624267 | CHO BLA complementation NOD2-RIPK2, CCF4 ratio; in the data active = inhibition above about 21%;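 note: 0% = vehicle only and 100% = reference blocker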
Target sequence (O43353 whole entry, looked up): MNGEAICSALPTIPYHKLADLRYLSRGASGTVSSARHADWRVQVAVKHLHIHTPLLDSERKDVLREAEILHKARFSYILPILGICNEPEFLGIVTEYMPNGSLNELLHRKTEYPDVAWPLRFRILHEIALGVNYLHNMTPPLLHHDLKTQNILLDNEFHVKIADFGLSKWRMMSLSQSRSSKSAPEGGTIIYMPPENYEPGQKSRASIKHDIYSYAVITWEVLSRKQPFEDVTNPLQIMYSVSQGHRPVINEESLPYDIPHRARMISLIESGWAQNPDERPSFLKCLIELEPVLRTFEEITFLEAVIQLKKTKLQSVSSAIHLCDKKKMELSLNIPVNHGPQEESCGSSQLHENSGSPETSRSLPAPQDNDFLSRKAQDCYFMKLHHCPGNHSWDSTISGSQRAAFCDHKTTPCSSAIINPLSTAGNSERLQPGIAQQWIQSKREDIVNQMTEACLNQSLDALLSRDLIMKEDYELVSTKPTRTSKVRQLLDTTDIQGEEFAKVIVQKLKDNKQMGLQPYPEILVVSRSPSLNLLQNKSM
TLR4 MyD88 comp = blocks binding of human TLR4 to MyD88. 0.18% of 200,000 active. inhibition, % at 8.4 µM. O00206+Q99836. HeLa CL3-4 TLR4/MyD88 BLA complementation, FRET ratio; in the data active = inhibition above about 25%;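 note: 0% = vehicle and 100% = reference inhibitor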
* hit, by the source's call; / = no result shown.

SMILES	TLR9-MyD88 block	Mcl1 Noxa PPI	Mcl1 Bid PPI	Mcl-1 Bim block	NOD2-RIPK2 inh	TLR4 MyD88 comp
O=C1/C(=C\c2ccc(Cl)c(Cl)c2)N2CCC1CC2	1	10	54*	/	-15	/
Cc1cc(OCC(=O)O)c2c3c(c(=O)oc2c1)CCCC3	2	30	12	-2	5	14
O=C1NC(=S)N(C2CC2)C(=O)/C1=C/c1ccc2c(c1)CCN2CCCCl	-6	109*	88*	-1	3	2
CCOC(=O)[C@]12Cc3cc(OC)ccc3[C@H]1N(CC(=O)OC)C(=O)c1cc(OC)ccc12	/	/	/	/	10	/
CC(C)c1ccc(N2C(=O)NC(=O)/C(=C/c3cnc(-c4ccccc4)nc3)C2=O)cc1	-4	61*	-8	-4	8	-1
CCCCCCn1c(O)c(C=NCCN2CCOCC2)c(=O)[nH]c1=O	-3	25	99*	-1	-15	4
O=C1NC(=O)N(c2ccccc2)C(=O)/C1=C/C=C/c1ccco1	8	-4	-47	/	0	/
CCCOP(=O)(OCCC)C(NC(=O)c1ccccc1)=C(Cl)Cl	13	-8	91*	0	-8	-3
N#CC(C#N)=NNc1ccc(S(N)(=O)=O)cc1	-2	88*	-150	/	0	/
CCOc1ccccc1-n1c(O)c(C=NCc2ccc3c(c2)OCO3)c(=O)[nH]c1=O	-3	-5	-14	2	-9	3
S=P1(Oc2ccccc2)Nc2ccccc2N1	-10	/	/	/	-14	/
COc1cc2cc(C(=O)N3CC(COS(C)(=O)=O)c4ccc(O)cc43)[nH]c2c(OC)c1OC (stereo not given)	-1	/	/	/	11	/
O=C1NC(=O)N(Cc2ccco2)C(=O)/C1=C/C=C/c1ccco1	3	52*	-52	/	4	/
Nc1c(C(=O)NCC2CCCO2)c2nc3ccccc3nc2n1Cc1ccco1 (stereo not given)	-9	55*	-15	/	-7	/
COc1ccc2c(c1)c(C(=O)O)c(C)n2CC(C)C	-3	17	-24	0	-2	3
CNC(=O)OCc1n(C)cc[n+]1C	-6	-18	87*	-4	8	4
Cc1ccc(OC(=O)N(C)C[C@H]2OCc3cnnn3CCCC(=O)N([C@H](C)CO)C[C@@H]2C)cc1	6	/	/	/	-7	/
CC(C)CCNC(=O)c1c(N)n(Cc2ccc3c(c2)OCO3)c2nc3ccccc3nc12	-8	30	26	4	-8	-69
CN1C(=O)/C(=C\c2ccc(N3CCCCCC3)cc2)C(=O)NC1=S	3	8	-7	/	0	/
CC(C)N(C(=O)CCl)c1ccccc1	-8	/	/	/	-28	/
CC1(C(=O)O)CC12c1ccccc1-c1ccccc12 (stereo not given)	8	/	/	/	3	/
Cc1ccc(-c2nc(CS(=O)CC(=O)N3CCC4(CC3)OCCO4)c(C)o2)cc1 (stereo not given)	-2	-22	85*	2	-3	9
O=C(O)CP(=O)(O)c1ccc(Cl)cc1	0	4	-2	0	2	5
CCCC1(CC(C)CC)C(=O)NC(=O)NC1=O (stereo not given)	1	/	/	/	-14	/
O=C1c2ccccc2C(=O)N1Cc1nc2ccccc2c(=O)n1-c1cccnc1	-14	40	73*	-1	-7	11
SMILES	TLR9-MyD88 block	Mcl1 Noxa PPI	Mcl1 Bid PPI	Mcl-1 Bim block	NOD2-RIPK2 inh	TLR4 MyD88 comp
O=C(O)CCC(=O)NCCC1=c2ccccc2=N/C1=C\c1c(O)n(Cc2ccc(F)cc2)c(=S)[nH]c1=O	-6	104*	100*	/	-5	/
Cc1ncoc1C(=O)NCC1=C(c2ccc3ccccc3c2)C[C@@H]2CC[C@H]1N2Cc1ccco1	7	/	/	/	-10	/
Cc1cccc(N2C(=O)NC(=O)/C(=C/c3ccc([N+](=O)[O-])o3)C2=O)c1	/	72*	28	-2	/	6
O=C1C(Br)C2CCC1C2C(=O)O (stereo not given)	-10	/	/	/	3	/
Cc1cccc(N2C(=O)NC(=O)/C(=C\C=C\c3ccco3)C2=O)c1	3	23	-33	/	-12	/
C[C@H](CO)N1C[C@H](C)[C@@H](CN(C)C(=O)Oc2ccc3ccccc3c2)OCc2cnnn2CCCC1=O	13	/	/	/	3	/
CC1Oc2cc3c(-c4c(O)cc(O)c5c(O)c6c(cc45)OC(C)C(C)C6=O)c(O)cc(O)c3c(O)c2C(=O)C1C (stereo not given)	14	103*	42	/	-4	/
CCC1(CCC(C)C)C(=O)NC(=S)NC1=O	-10	/	/	/	-2	/
CSc1ncc(/C=C2/C(=O)NC(=O)N(c3ccc(C(C)C)cc3)C2=O)cn1	-12	39	-31	-2	-8	-1
CCCCC1(CC)COP(=O)(OCC(Cl)(Cl)Cl)OC1 (stereo not given)	-12	/	/	/	3	/
O=C1/C(=C\c2ccncc2)N2CCC1CC2	/	4	-20	/	-9	/
CCOP(=O)(OCC)C(O)c1ccc(N(C)C)cc1 (stereo not given)	5	-2	58*	/	-2	/
CCOP(=O)(OCC)C(NC(=O)c1ccc(Cl)cc1)=C(Cl)Cl	2	/	-24	-2	-6	14
CCOc1cc(C=C2C(=O)NC(=O)NC2=O)ccc1OS(=O)(=O)c1ccccc1	-9	60*	-2	-1	0	-6
COc1cc(N2CCOCC2)ccc1/C=C1\C(=O)NC(=O)N(Cc2cccs2)C1=O	2	5	-42	-5	-9	-11
O=c1[nH]c2ccccc2n1C1CCN(C(CCc2ccccc2)c2nnnn2C2CCCCC2)CC1 (stereo not given)	/	/	/	/	-4	/
C=CCC1(CN2CCCCCC2=O)C(=O)NC(=O)NC1=O	-3	-12	61*	1	-5	4
O=C1Nc2ccccc2C1Cc1nc2ccccc2c(=O)n1-c1ccccc1 (stereo not given)	-1	27	54*	/	-16	/
O=C(Nc1ccc(F)cc1)OC1CN2CCC1CC2 (stereo not given)	6	4	-1	/	0	/
COP(=O)(CC(=O)O)c1ccccc1 (stereo not given)	6	0	-15	95*	3	10
COc1cc(O)c(C(=O)O)c(-c2cc(O)c(O)cc2C)c1	1	93*	-36	/	-3	/
c1ccc(C(c2ccccc2)c2ccncc2)cc1	0	/	/	/	-11	/
COc1cc(N2CCOCC2)ccc1C=C1C(=O)NC(=O)NC1=O	6	2	-45	42*	-5	-7
CCCCCCn1c(O)c(C=NCCN2CCCCC2)c(=O)[nH]c1=O	-2	7	-15	0	-16	1
CN1C(=O)C(Cc2nc3ccccc3c(=O)n2-c2ccccc2)c2ccccc21 (stereo not given)	1	5	-31	-2	1	-12
SMILES	TLR9-MyD88 block	Mcl1 Noxa PPI	Mcl1 Bid PPI	Mcl-1 Bim block	NOD2-RIPK2 inh	TLR4 MyD88 comp
C=CCN1C(=O)/C(=C/c2ccc(Br)s2)C(=O)NC1=S	-3	/	/	/	-4	/
COc1ccc(OC)c(N2C(=O)NC(=O)/C(=C/c3ccc([N+](=O)[O-])s3)C2=O)c1	-1	69*	-15	1	-3	-1
CN1C(=O)N(C)C(=O)C2(Cc3cc(N)ccc3N3CCN(c4ccccc4F)CC32)C1=O (stereo not given)	/	57*	91*	4	/	-19
COc1ccc(CN2C(=O)NC(=O)/C(=C/c3ccc([N+](=O)[O-])o3)C2=O)cc1	/	95*	34	1	/	-13
CCCNC(=O)c1c(N)n(Cc2ccco2)c2nc3ccccc3nc12	/	38	17	2	/	-19
CN(C=O)CP(=O)(O)CN(C)C=O	1	6	60*	-2	-23	3
